The list is not random: actives were taken first. Their share in the collection is about 8.1%.
KB-3-1 tox – KB-3-1 parental cell cytotoxicity | KB-3-1 viability, CellTiter-Glo ATP luminescence, 72 h | Potency, µM (doses to about 46.1 µM), actives largely listed as cytotoxic | 400,000 compounds, 1.4% hits; also: % is scaled to controls: 0 for no effect and ±100 for the full control effect; nearly all actives have a fitted effect of over 60% in size
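Parental KB-3-1 adenocarcinoma cells in phenol-red-free DMEM with 10% FBS were pin-treated with compounds at several concentrations, incubated 72 h at 37 °C, and viability read by CellTiter-Glo luminescence; concentration-effect curves were fitted after normalization.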
MCF10A rerep – induces DNA re-replication in MCF 10a normal breast cells. AID 624296. MCF 10A DNA re-replication, Hoechst nuclear intensity, 48 h. 350,000 compounds, 2.9% hits. Potency, µM (highest dose often 46.1 µM), for inactives: at the highest dose activity, positive = re-replication, actives largely listed as activators; also: % of control where 0% means no effect; nearly all actives have a fitted effect of over 50% in size
KB-V1 MDR tox – kills drug-selected multidrug resistant KB-V1 cells; 400,000 compounds, 3.4% hits; Potency, µM (series often up to 46.1 µM), usual class: cytotoxic; KB-V1 MDR cells viability, CellTiter-Glo, 72 h; AID 1347076; also: % is scaled to controls: 0 for no effect and ±100 for the full control effect; nearly all actives have a fitted effect of over 60% in size
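Cytotoxicity toward P-gp-expressing KB-V1 cells was determined as loss of CellTiter-Glo luminescence after 72 h at 37 degrees C. Compounds were tested in quantitative HTS format across a concentration range, with curves fitted to normalized data.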
SW480 rereplic – induces DNA re-replication in SW480 colon adenocarcinoma cells | Potency, µM (doses to about 46.1 µM), without a hit: top-dose re-replication activation, actives largely listed as activators | SW480 DNA re-replication, Hoechst DNA content imaging, 48 h | AID 624297 | 340,000 compounds, 1.8% hits; also: % of control where 0% means no effect; nearly all actives have a fitted effect of over 55% in size
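DNA re-replication was detected as more nuclei of elevated Hoechst intensity after 48 hr exposure to compound (23 nL pinned per well of 250 cells).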
ELG1 DNA repair – ELG1-dependent DNA repair inhibition; HEK293T ELG1-luciferase reporter, luminescence, 16 h; DNA damage induced by 5-fluorouridine; Potency, µM (titrated, usually from 46.1 µM), inactives show at the highest dose activity change, negative = inhibition, usual class: inhibitors; 330,000 compounds, 2.3% hits; also: % is scaled to controls: 0 for no effect and ±100 for the full control effect; nearly all actives have a fitted effect of over 55% in size
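HEK293T cells expressing luciferase-tagged ELG1 (2,000/well) received 5-Fluorouridine plus compound or DMSO for 16 hr at 37 °C. Luciferase was read by ONE-Glo luminescence after 30 min at room temperature.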
* marks the source's active call; other numbers are inactive results; i = inactive; ? = inconclusive; / = not tested or not shown; [ ] = remark or other dose. Calls follow the shape of the dose curve; as a rule, active = well fitted curve in the direction sought with a large enough effect; inconclusive = small, poorly fitted or top-dose-only effect, or another doubt; inactive = no such curve, though single readings can be large; an effect the other way counts as inactive or inconclusive. Potency is read from the fitted curve at half-maximal effect.

SMILES	KB-3-1 tox	MCF10A rerep	KB-V1 MDR tox	SW480 rereplic	ELG1 DNA repair
O=C1NC[C@@H](CCCCN2C[C@H](Cc3ccc(O)cc3)N(CCc3ccc(O)cc3)C(=O)C2=O)N(CCc2ccccc2)C1=O	i	/	i	/	/
Cc1ccc(NC(=O)Cc2nnc(SCC(=O)NC3CCCC3)n2C)cc1C	i	-3.3%	?	?	10.6%
COc1ccc(N(CC(=O)NCCSCc2ccc(C)cc2)S(=O)(=O)c2ccccc2)cc1	?	?	6.51µM*	3.0%	?
C/C(=N/NC(=O)c1ccc(Cn2cccn2)o1)c1cccc(NC(=O)c2ccncc2)c1	i	11.0%	i	-5.6%	?
COc1ccc2cc(C3(C)NC(=O)N(CC(=O)NCCC4=CCCCC4)C3=O)ccc2c1 (stereo unspecified)	i	10.1%	16.4µM*	10.4%	-22.2%
Cc1nc(N=C(N)N)nc2ccccc12	8.2µM*	16.9%	?	13.3%	4.0%
Cc1cc(OC(C)C(=O)N/N=C/CC(C)c2ccccc2)ccc1Cl (stereo unspecified)	i	?	i	-1.5%	-6.1%
COc1cc(-c2c(C#N)c(N)nc3c2CCCC3)cc(OC)c1OC	i	9.3%	i	2.2%	-16.4%
COC(=O)c1sc(NC(=O)CCCn2nc([N+](=O)[O-])cc2C)c(C(=O)OC)c1C	i	3.9%	0.92µM*	0.3%	?
COc1cc(C)ccc1OC(C)C(=O)Nc1ccc(N2CCCCC2)cc1 (stereo unspecified)	i	9.6%	i	3.1%	-18.6%
COc1cccc(/C=N/NC(=O)c2cnccn2)c1O	i	4.8%	i	5.17µM*	0.0%
Cc1csc2nc(O)c(C(=O)NCCC3=CCCCC3)c(=O)n12	i	?	9.2µM*	-0.5%	12.5%
O=C(N/N=C/c1ccc2c(c1)OCO2)c1cccc(NC(=O)c2ccccc2Cl)c1	?	19.0%	i	?	?
O=C1/C(=N\S(=O)(=O)c2cccs2)C([n+]2cccc(Cc3ccccc3)c2)=C([O-])c2ccccc21	?	0.5%	i	8.2µM*	2.31µM*
COc1cc(/C=C2\C(=O)ON=C2c2ccccc2)cc(Br)c1O	?	?	?	?	-1.5%
Clc1ccc(N=c2ssnc2Cl)cc1	20.6µM*	?	20.6µM*	?	16.4µM*
CCc1nnc(NC(=O)c2ccc(S(=O)(=O)N(CC)Cc3ccccc3)cc2)o1	?	?	?	23.1%	-13.9%
CC(C)(C#N)NC(=O)C1CCCN1S(=O)(=O)c1ccc2ccccc2c1 (stereo unspecified)	?	?	?	23.1µM*	0.3%
COc1ccc(Nc2nc3[nH]c(=O)cc(O)c3s2)cc1	i	15.5%	i	2.3%	12.4%
COc1ccc(CCN(C)c2ncnc3sccc23)cc1OC	i	0.82µM*	i	?	?
CCC(=O)NCCc1nc2cc(NC(=O)c3ccc(Cl)cc3)ccc2n1C	i	15.1%	i	-1.8%	?
COC(=O)[C@@]12C[C@@H](CC(=O)NCc3cccs3)C(=O)N(Cc3ccccc3)C1=CCC(C)(C)C2	i	/	?	/	/
Cc1ccc(-c2cc(C(=O)N/N=C/c3ccccc3)n[nH]2)o1	i	-25.2%	i	12.3%	?
CC(NC(=S)NCc1ccccc1)C12CC3CC(CC(C3)C1)C2 (stereo unspecified)	i	12.8%	i	-16.8%	-10.7%
COc1ccccc1N/C(N)=N/c1nc(CSc2ccc(C)cc2)cc(=O)[nH]1	i	-1.6%	i	0.2%[9.22 µM]	10µM*
SMILES	KB-3-1 tox	MCF10A rerep	KB-V1 MDR tox	SW480 rereplic	ELG1 DNA repair
CSc1ccc(CCNC(=O)CN2C(=O)CCSc3ccccc32)cc1	i	0.4%	i	1.5%	-3.3%
CCC1(C)N=C(c2ccc3c(c2)OCO3)CC(c2ccccc2O)N1 (stereo unspecified)	i	7.31µM*	i	14.6µM*	?
Cc1cccc(CNC(=O)Cn2c(-c3cccs3)cc3ccccc32)c1	i	/	i	/	/
COc1ccc(N2CCN(C(CNS(=O)(=O)c3ccc4c(c3)OCCO4)c3ccco3)CC2)cc1 (stereo unspecified)	i	?	?	-1.1%	14.6µM*
Cn1nc(C(F)(F)F)c(-c2ccc(Br)cc2)c1NC(=O)Nc1ccc(F)cc1F	?	20.6µM*	?	-1.4%	?
CN(C)S(=O)(=O)c1cccc(NC(=S)NC23CC4CC(CC(C4)C2)C3)c1	i	?	i	?	-15.6%
COC(=O)c1c(-c2ccc(F)cc2)csc1NC(=O)C1CCCO1 (stereo unspecified)	i	?	?	?	1.4%
CCOC(=O)C1CCN(C(=O)c2ccccc2NC(C)=O)CC1	i	-6.3%	i	-10.6%	-2.9%
CN(CC(=O)Nc1ccccc1Cl)C(=O)COC(=O)c1nc(Cl)c(Cl)c(Cl)c1Cl	?	5.8µM*	i	?	?
CCOc1ccc(/C=N/Nc2ccc(Cl)nn2)c(O)c1	?	?	?	0.184µM*	0.0%
O=C1c2ccccc2C(=O)c2c1ccc1c(=O)n(C3CCCCC3)[nH]c21	?	?	10.3µM*	?	20.6µM*
CCN(CC)CCn1c2c(c(SCC(=O)Nc3ccc4c(c3)OCO4)nc1=O)CCC2	i	-4.0%	i	-6.3%	-19.7%
COc1ccc(-c2c(C#N)c(SCC(=O)Nc3cccc(Cl)c3)nc(C)c2C(=O)Nc2ccccc2)cc1OC	i	/	i	/	/
Cc1nc2cc(NS(=O)(=O)c3ccc(Br)cc3)ccc2n1C	i	0.5%	i	8.7%	20.6µM*
CCCN(CC1CC1)C(=O)CSc1ncnc2sc(C)c(C)c12	i	22.1%	i	-2.6%	18.4µM*
COc1ccc(C(NC(C)=O)c2ccc3cccnc3c2O)c(OC)c1 (stereo unspecified)	7.31µM*	13.4%	?	2.91µM*	?
C[n+]1ccccc1COc1ccc(C(C)(C)C)cc1	23.1µM*	22.3%	?	-690.9%	-12.4%
COc1cc2[nH]c(=O)n3nc(-c4ccccc4)nc3c2cc1OC	i	-1.2%	i	-0.8%	20.6µM*
COc1ccc(/C=N/NC(=O)CNc2c(Br)cc(C)cc2Br)c(C(=O)O)c1OC	i	4.3%	i	-0.3%	-0.2%
Cc1nnc(SCC(=O)N(C)CC(=O)Nc2ccccc2Cl)s1	i	25.2%	i	-36.5%	?
O=C1C2C3C=CC(C3)C2C(=O)N1c1ccc(-c2nc3ccccc3o2)cc1 (stereo unspecified)	i	-4.9%	i	0.4%	?
CN(CCC#N)C(=O)COC(=O)c1ccccc1C(=O)c1ccc(Cl)c([N+](=O)[O-])c1	?	9.2µM*	i	22.6%	20.3%
COc1ccc(C(=O)N2C=Cc3ccccc3C2C#N)cc1 (stereo unspecified)	i	/	i	/	/
Cc1ccc2nc(-c3ccc(Cl)c(NC(=O)COc4ccc(C(C)C)cc4)c3)oc2c1	i	/	i	/	/
COc1cc(NC(=O)CCC(=O)N2CCN(S(=O)(=O)c3ccc(C)cc3)CC2)cc(OC)c1	i	10.4%	18.4µM*	9.8%	/
O=c1[nH]c(SCc2ccccc2Cl)nc2c1cnn2-c1ccccc1	i	?	i	-9.0%	11.3%
COc1ccc(S(=O)(=O)Nc2cccc(-c3ccc(N4CCOCC4)nn3)c2)cc1F	i	/	i	/	/
